# Measured values taken from the supplement of paper PMC8007513.
# Structures can show the parent of a compound that is named as a salt. ± gives the standard error. About 75 (6%) of roughly 1,300 compounds showed an effect of 50% or more. Many of the other results were omitted from the sample, so strong results are more common in it than they were.
# Test system: Trichoderma virens ATCC 9645
# Experiment: growth yield (OD600) relative to untreated control; higher = less growth inhibition
# Details: compound concentration: 100 uM
# Method in brief: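 Plates were read for OD600 at 40 h and 72 h after Trichoderma virens ATCC 9645 spores (15,000 spores ml^−1 in potato dextrose broth) were grown at 30 °C with library compounds at 100 μM final, with or without a biocide at 200 ng ml^−1. Growth is stated relative to the control with neither agent, as the mean of duplicate screens.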
SMILES,growth yield (40 h) [%],growth yield (72 h) [%]
CCCCCNC(=N)N/N=C/c1c[nH]c2ccc(OC)cc12 [Tegaserod maleate],5.24 ± 0.16,3.88 ± 0.52
Cc1cnc(C(=O)NCCc2ccc(S(=O)(=O)NC(=O)NC3CCCCC3)cc2)cn1 [Glipizide],103.7 ± 0.48,104.3 ± 0.52
Cc1ccc(O)c([C@H](CCN(C(C)C)C(C)C)c2ccccc2)c1 [Tolterodine tartrate],96.7 ± 2.7,97.95 ± 0.42
CCOC(=O)[C@H](CCc1ccccc1)N[C@@H](C)C(=O)N1Cc2ccccc2C[C@H]1C(=O)O [Quinapril hydrochloride],98.8 ± 3.8,98.1 ± 1.1
C[C@H](Cc1cc2c(c(C(N)=O)c1)N(CCCO)CC2)NCCOc1ccccc1OCC(F)(F)F [Silodosin],105,100 ± 2.3
CC(=O)OCC(=O)[C@@]1(O)[C@H](C)C[C@H]2[C@@H]3CCC4=CC(=O)C=C[C@]4(C)[C@@]3(F)[C@@H](O)C[C@@]21C [Dexamethasone acetate],102 ± 4,103 ± 3.7
CC(C)(C(=O)c1cccnc1)c1cccnc1 [Metyrapone],91 ± 3,88.4 ± 2.6
CC(=O)c1ccc2c(c1)N(CCCN(C)C)c1ccccc1S2 [Acetopromazine maleate salt],109 ± 5.9,111 ± 4.1
CC(C)c1c(C(=O)Nc2ccccc2)c(-c2ccccc2)c(-c2ccc(F)cc2)n1CC[C@@H](O)C[C@@H](O)CC(=O)O [Atorvastatin],106,85.1 ± 10
O=C(NCC(O)CO)c1c(I)c(C(=O)NCC(O)CO)c(I)c(N(CCO)C(=O)CO)c1I (stereo not drawn) [Ioversol],101 ± 5.4,98.1 ± 2.8
CC[N+](CC)(CC)CCC(O)(c1ccccc1)C1CCCCC1 (stereo not drawn) [Tridihexethyl chloride],103 ± 6.3,101 ± 4.5
Clc1cc(Cl)c(OCC#CI)cc1Cl [Haloprogin],6.04 ± 1.6,5.14 ± 0.73
CCC(=O)OCC(=O)[C@@]1(OC(=O)CC)[C@H](C)C[C@H]2[C@H]3[C@H]([C@@H](O)C[C@@]21C)[C@@]1(C)C=CC(=O)C=C1C[C@H]3Cl [Alclometasone dipropionate],101 ± 4,97.7 ± 1.7
COc1ccc(C(=O)c2ccccc2O)c(O)c1 [Dioxybenzone],22.2,45.1 ± 2.7
Nc1nc2n[nH]nc2c(=O)[nH]1 [Azaguanine-8],3.49 ± 0.95,2.62 ± 0.1
CCCCN(CCCC)CCCOC(=O)c1ccc(N)cc1 [Butacaine],95.5 ± 4.9,98.5 ± 4.1
CC(Oc1c(Cl)cccc1Cl)C1=NCCN1 (stereo not drawn) [Lofexidine],104 ± 1.3,105 ± 1.1
CN1CCN(CCCN2c3ccccc3Sc3ccc(S(=O)(=O)N(C)C)cc32)CC1 [Thioproperazine dimesylate],64.5 ± 11,90.7 ± 4.1
CC(=O)N[C@@H](CC(=O)N[C@@H](CCC(=O)O)C(=O)O)C(=O)O [Spaglumic acid],101 ± 3.5,99.5 ± 1.4
CCC(C)n1ncn(-c2ccc(N3CCN(c4ccc(OCC5COC(Cn6cncn6)(c6ccc(Cl)cc6Cl)O5)cc4)CC3)cc2)c1=O (stereo not drawn) [Itraconazole],4.77 ± 2.2,13.2
CC(=O)[C@H]1CC[C@H]2[C@@H]3C=CC4=CC(=O)CC[C@@]4(C)[C@@H]3CC[C@]12C [Dydrogesterone],78.3 ± 1.1,79.9 ± 2.1
N=C(N=C(N)N)N1CCOCC1 [Moroxidine hydrochloride],106 ± 4.3,104 ± 1.9

SMILES,growth yield (40 h) [%],growth yield (72 h) [%]
NC(N)=Nc1nc(CSCC/C(N)=N/S(N)(=O)=O)cs1 [Famotidine],103 ± 1.9,101 ± 1.3
CN[C@@H]1[C@H](O[C@H]2[C@H](O[C@H]3[C@H](O)[C@@H](O)[C@H](NC(=N)N)[C@@H](O)[C@@H]3NC(=N)N)O[C@@H](C)[C@]2(O)CO)O[C@@H](CO)[C@H](O)[C@H]1O [Dihydrostreptomycin sulfate],96.9,98
CCCCNc1c(C(=O)OCC)c(C)nc2c1cnn2CC [Tracazolate hydrochloride],38.1 ± 16,60.5 ± 13
N[C@@H](C(=O)N[C@@H]1C(=O)N2C(C(=O)O)=C(Cl)CS[C@H]12)c1ccccc1 [Cefaclor hydrate],96.1 ± 4.6,96.9 ± 4.2
CN(C)C(=N)NC(=N)N [Metformin hydrochloride],105 ± 7.2,103 ± 5.3
CCOC(=O)[C@@](C)(N)Cc1ccc(O)c(O)c1 [Methyldopate hydrochloride],104 ± 5.2,97.85 ± 0.94
O=C1c2c(O)cccc2Cc2cccc(O)c21 [Anthralin],96.7 ± 3.6,89.5 ± 2.8
COc1c(O[C@@H]2O[C@H](CO)[C@@H](O)[C@H](O)[C@H]2O)cc2c(c1OC)-c1ccc(SC)c(=O)cc1[C@@H](NC(C)=O)CC2 [Thiocolchicoside],101 ± 1.4,103 ± 2.2
CC(C)[C@H](N)C(=O)OCCOCn1cnc2c(=O)nc(N)[nH]c21 [Valacyclovir hydrochloride],102,103
COC(=O)[C@H](c1ccccc1Cl)N1CCc2sccc2C1 [Clopidogrel],76.9 ± 1.6,82 ± 1.1
CN(C)CCCN1c2ccccc2Sc2ccc(Cl)cc21 [Chlorpromazine hydrochloride],68.8 ± 2.1,86.52 ± 0.32
CN1CCCN=C1/C=C/c1cccc(O)c1 [Oxantel pamoate],93.4 ± 0.64,99.8 ± 1.1
CC1=C(CC(=O)O)c2cc(F)ccc2/C1=C\c1ccc([S+](C)[O-])cc1 (stereo not drawn) [Sulindac],90.1 ± 1.1,86.31 ± 0.73
CN1[C@@H]2CC[C@H]1C[C@@H](OC(=O)c1c[nH]c3ccccc13)C2 [Tropisetron hydrochloride],104 ± 10,104 ± 8.6
CCOC(=O)C1=C(C)NC(C)=C(C(=O)OC)C1c1cccc(Cl)c1Cl (stereo not drawn) [Felodipine],92.8,94.2
CCCCCCCCCCCCCCCC[N+](C)(C)CCN(Cc1ccc(OC)cc1)c1ncccn1 [Thonzonium bromide],0,0
CCn1cc(C(=O)O)c(=O)c2cnc(N3CCNCC3)nc21 [Pipemidic acid],94.4 ± 3.5,92.7
COc1ccnc(C[S+]([O-])c2nc3cc(OC(F)F)ccc3[nH]2)c1OC (stereo not drawn) [Pantoprazole sodium],88.2 ± 6.2,94 ± 3.8
C[N+]1(C)CCC(OC(=O)C(O)(c2ccccc2)C2CCCC2)C1 (stereo not drawn) [Glycopyrrolate],96.26 ± 0.95,90.72 ± 0.73
NC[C@@H]1O[C@H](O[C@H]2[C@@H](O)[C@H](O[C@@H]3[C@@H](O)[C@H](N)C[C@H](N)[C@H]3O[C@H]3O[C@H](CO)[C@@H](O)[C@H](O)[C@H]3N)O[C@@H]2CO)[C@H](N)[C@@H](O)[C@@H]1O [Paromomycin sulfate],102.6 ± 0.32,96.59 ± 0.32
O=P(O)(O)C(O)(Cn1ccnc1)P(=O)(O)O [Zoledronic acid hydrate],108 ± 4.5,109 ± 1.6
CCCCc1oc2ccc(NS(C)(=O)=O)cc2c1C(=O)c1ccc(OCCCN(CCCC)CCCC)cc1 [Dronedarone hydrochloride],6.19 ± 1.8,1.99 ± 0.52

SMILES,growth yield (40 h) [%],growth yield (72 h) [%]
CN(C)CCCN1c2ccccc2Sc2ccc(C(F)(F)F)cc21 [Triflupromazine hydrochloride],74.66 ± 0.32,92.1 ± 2.1
CCCCCCCN(CC)CCCC(O)c1ccc(NS(C)(=O)=O)cc1 (stereo not drawn) [Ibutilide fumarate],100 ± 2.9,101 ± 2.5
C=CC[N@@+]12CC[C@@]34c5ccccc5N5/C=C6/[C@H]7C[C@H]8[C@@]9(CC[N@@+]8(CC=C)C/C7=C/CO)c7ccccc7N(/C=C(/[C@@H](C[C@@H]31)/C(=C\CO)C2)[C@H]54)[C@@H]69 [Alcuronium chloride],66.1 ± 7.6,65.8 ± 5.3
Cc1c(F)c(N2CCNC(C)C2)cc2c1c(=O)c(C(=O)O)cn2C1CC1 (stereo not drawn) [Grepafloxacin],99.9 ± 1.4,97.53 ± 0.63
C#C[C@]1(OC(C)=O)CC[C@H]2[C@@H]3CCC4=CC(=NO)CC[C@@H]4[C@H]3CC[C@@]21CC (mixture of isomers) [Norgestimate],117 ± 3.3,112 ± 3.9
COc1ccc(C(=O)c2ccccc2)c(O)c1 [Oxybenzone],53.8 ± 4.3,62.9
CCCSc1ccc2[nH]c(NC(=O)OC)nc2c1 [Albendazole],73.2 ± 3.6,84.3 ± 5.5
CCCCOC(=O)c1ccc(N)cc1 [Butamben],66.9 ± 1.8,73 ± 2.5
CCCCC(CC)CNC(=N)NC(=N)NCCCCCCNC(=N)NC(=N)NCC(CC)CCCC (stereo not drawn) [Alexidine dihydrochloride],1.91 ± 0.32,1.89 ± 0.63
Clc1ccc(CCC(Cn2ccnc2)Sc2c(Cl)cccc2Cl)cc1 (stereo not drawn) [Butoconazole nitrate],3.49,2.31
CN(Cc1ccc(C(C)(C)C)cc1)Cc1cccc2ccccc12 [Butenafine Hydrochloride],2.06 ± 1.4,1.99 ± 1.1
c1ccc2c(CC3=NCCN3)cccc2c1 [Naphazoline hydrochloride],101 ± 2.4,100
CNC(=O)c1c(I)c(C(=O)NCC(=O)Nc2c(I)c(C(=O)O)c(I)c(C(=O)NCCO)c2I)c(I)c(N(C)C(C)=O)c1I [Ioxaglic acid],105 ± 5.2,101 ± 2.2
Cc1nnc(NS(=O)(=O)c2ccc(N)cc2)s1 [Sulfamethizole],100.4 ± 0.32,99.74 ± 0.1
CCN1CCC[C@H]1CNC(=O)c1c(OC)ccc(Br)c1OC [Remoxipride Hydrochloride],101 ± 1.9,101.8 ± 0.94
CN(C)CCn1nnnc1SCC1=C(C(=O)O)N2C(=O)[C@@H](NC(=O)Cc3csc(N)n3)[C@H]2SC1 [Cefotiam hydrochloride],102 ± 1.4,102.2 ± 0.73
CCCCOC(=O)c1ccc(O)cc1 [Butylparaben],46.4 ± 2.2,49.5 ± 0.84
CC[C@H](C)C(=O)O[C@H]1CCC=C2C=C[C@H](C)[C@H](CC[C@@H]3C[C@@H](O)CC(=O)O3)[C@H]21 [Mevastatin],103 ± 7.6,96.2 ± 6.6
COc1ccc(C[C@@H]2c3cc(OC)c(OC)cc3CC[N@+]2(C)CCC(=O)OCCCCCOC(=O)CC[N@@+]2(C)CCc3cc(OC)c(OC)cc3[C@H]2Cc2ccc(OC)c(OC)c2)cc1OC [Cisatracurium besylate],95 ± 1.3,94 ± 3.4
Nc1nc(=O)c2c([nH]1)NC[C@@H](CNc1ccc(C(=O)N[C@@H](CCC(=O)O)C(=O)O)cc1)N2C=O [Folinic acid calcium salt],99.8 ± 2.5,92 ± 4.1
